Test [1] relates to Wnt5a (protein binding on small-molecule microarray). Briefly: small molecules binding Wnt5a protein – biophysical, small-molecule microarray, 635/667 nm fluorescence, primary screen (AID 1142).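 Further: fluorescence read at 667 nm with signal to noise per printed feature.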 Particulars: 635 nm fluorescence, higher = more signal.
Test [2] in a line: ATP-based viability of Huh7 replicon cells – cell-based, CellTiter-Glo luminescence, basal, 48 h, cytotoxicity control for HCV replication inhibitor project, primary screen (AID 1143).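 Further: Huh7 hepatoma cells carrying a hepatitis C replication reporter with no stimulus; test concentration not given here.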 Particulars: higher = more signal, called active from +8 up or from −8 down. A general note: In antiviral work, replicon cells carry a viral genome segment that copies itself.
Test [3] is described as follows: Pseudomonas biofilm growth suppression – PAO1 strain, BacTiter-Glo luminescence, LB-PBS, primary screen (AID 1144). Particulars: P. aeruginosa PAO1 biofilm, 12 h, higher = more signal.
Test [4] in a line: basal CRE-LacZ reporter activity in PC12 – cell-based, unstimulated, primary screen (AID 1145). Particulars: no forskolin, luminescence, 4.5 h, higher = more signal, called active from +8 up or from −8 down.
A short description of test [5]: forskolin-driven CRE-LacZ activity in PC12 – cell-based, CRE-LacZ reporter, forskolin-stimulated, primary screen (AID 1146).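 Further: PC12 cells with 6xCRE LacZ reporter stimulated by forskolin 10 µM; beta-galactosidase reporter signal reflecting CREB driven transcription.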 Particulars: luminescence, 4.5 h, higher = more signal, called active from +8 up or from −8 down.
In test [6] the target is Streptavidin (Streptomyces avidinii) (UniProt P22629). Briefly: compounds binding control protein streptavidin – biophysical, small-molecule microarray, 635/667 nm fluorescence, artefact control for SMM compound annotation, primary screen (AID 1147).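 Further: signal reflects streptavidin binding to arrayed compounds as a control protein.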 Particulars: higher = more signal.
Test [7] is described as follows: probe aInhba binding on compound microarray – biochemical, small-molecule microarray, 635/667 nm fluorescence, primary screen (AID 1148).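 Further: score merges 667nm spot fluorescence with signal-to-noise for antibody binding to printed compounds.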 Particulars: higher = more signal.
Test [8] addresses Torsin-1A (Homo sapiens) (UniProt O14656). Briefly: TOR1A wild-type binding on microarray – cell lysate, small-molecule microarray, lysate, 635/667 nm, primary screen (AID 1149). Particulars: COS7 hTOR1A-WT lysate, 635 nm fluorescence, higher = more signal.
Test [9] shares this target. Briefly: torsin A mutant lysate binding on microarrays – cell lysate, small-molecule microarray, COS7 lysate, 635/667 nm fluorescence, primary screen (AID 1150).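 Further: score pools 667 nm emission and signal to noise measuring lysate protein binding.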 Particulars: COS7 hTOR1A mutant lysate, 635 nm fluorescence, higher = more signal.
For test [10], the system named is Sonic hedgehog protein (Shh). Briefly: Sonic hedgehog microarray binding compounds – biochemical, small-molecule microarray, 635/667 nm fluorescence, primary screen (AID 1151).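 Further: Shh protein binding to compounds spotted on small-molecule microarray slides; score combines spot fluorescence intensity with signal-to-noise across triplicate slides.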 Particulars: 635 nm fluorescence, higher = more signal.
Test [11] is described as follows: optical density shifts of acrAB sulA E. coli – strain DRC41, OD650, 48 h, E. coli filamentation inducer project, primary screen (AID 1152).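 Further: E. coli MC1000 strain DRC41 lacking acrAB efflux pump and sulA.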 Particulars: higher = more signal, called active from +8 up or from −8 down.
A short description of test [12]: probe aLefty1 binding on compound microarray – biochemical, small-molecule microarray, 635/667 nm fluorescence, primary screen (AID 1153).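 Further: score merges spot fluorescence with signal-to-noise ratio from the scanned slide images.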 Particulars: higher = more signal.
The nature of test [13]: plasmodial surface anion channel blockers, osmotic lysis – cell-based, P. falciparum Indochina, OD700, 1 h, primary screen (AID 1154). Particulars: P. falciparum Indochina infected RBC osmotic lysis, higher = more signal, called active from +8 up or from −8 down.
A short description of test [14]: plasmodial surface anion channel blockers, osmotic lysis – cell-based, P. falciparum Indochina, OD700, 2 h, primary screen (AID 1155).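 Further: lysis reports solute entry through the parasite surface anion channel PSAC.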 Particulars: P. falciparum Indochina infected erythrocytes, higher = more signal, called active from +8 up or from −8 down.
A short description of test [15]: changes in parasitized red cell lysis, either direction – P. falciparum Indochina, OD700, 3 h, PSAC antagonist project, primary screen (AID 1156). Particulars: P. falciparum-infected erythrocytes, osmotic lysis, higher = more signal, called active from +8 up or from −8 down.
The nature of test [16]: plasmodial surface anion channel blockers, osmotic lysis – cell-based, P. falciparum Indochina, OD700, 18 h, primary screen (AID 1157). Particulars: P. falciparum Indochina infected erythrocytes, osmotic lysis OD700, 18 h; higher = more signal, called active from +8 up or from −8 down.
A short description of test [17]: S6 kinase pathway phospho-S6 level changes – cell-based, A549, cytoblot, luminescence, serum-stimulated, primary screen (AID 1158).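 Further: serum-stimulated A549 lung adenocarcinoma cells; signal is phosphorylated S6 detected by cytoblot immunostaining with HRP secondary.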 Particulars: 5 h, higher = more signal.
The target in test [18] is NADPH oxidase 2 (Homo sapiens) (UniProt P04839). Briefly: compounds shifting NOX2 Amplex Red fluorescence – cell-based, HEK293-NOX2, PMA-stimulated, NOX inhibitor project, primary screen (AID 1159). Further: test concentration not given here. Particulars: 45 min, higher = more signal, called active from +8 up or from −8 down.
Test [19] has as its target NADPH oxidase 4 (Homo sapiens) (UniProt Q9NPH5). Briefly: compounds shifting NOX4 Amplex Red fluorescence – cell-based, HEK293-NOX4, tetracycline-induced, NOX inhibitor project, primary screen (AID 1160). Particulars: HEK293-NOX4, Amplex Red H2O2 fluorescence, 45 min; higher = more signal, called active from +8 up or from −8 down.
Test [20] addresses NADPH oxidase 5 (Homo sapiens) (UniProt Q96PH1). Briefly: compounds shifting NOX5 Amplex Red fluorescence – cell-based, HEK293-NOX5, NOX inhibitor project, primary screen (AID 1161). Particulars: HEK293-NOX5, ionomycin, 45 min, higher = more signal.

Activity calls are given as the source filed them. Unless noted, how the calls were made is not given here.

Chain of Streptavidin (Streptomyces avidinii) (P22629 whole entry, looked up): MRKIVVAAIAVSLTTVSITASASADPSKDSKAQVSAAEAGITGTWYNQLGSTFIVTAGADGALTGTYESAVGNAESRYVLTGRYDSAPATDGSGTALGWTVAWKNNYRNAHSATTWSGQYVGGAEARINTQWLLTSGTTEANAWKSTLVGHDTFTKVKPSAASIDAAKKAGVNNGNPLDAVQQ
Chain of NADPH oxidase 5 (Homo sapiens) (Q96PH1 whole entry, looked up): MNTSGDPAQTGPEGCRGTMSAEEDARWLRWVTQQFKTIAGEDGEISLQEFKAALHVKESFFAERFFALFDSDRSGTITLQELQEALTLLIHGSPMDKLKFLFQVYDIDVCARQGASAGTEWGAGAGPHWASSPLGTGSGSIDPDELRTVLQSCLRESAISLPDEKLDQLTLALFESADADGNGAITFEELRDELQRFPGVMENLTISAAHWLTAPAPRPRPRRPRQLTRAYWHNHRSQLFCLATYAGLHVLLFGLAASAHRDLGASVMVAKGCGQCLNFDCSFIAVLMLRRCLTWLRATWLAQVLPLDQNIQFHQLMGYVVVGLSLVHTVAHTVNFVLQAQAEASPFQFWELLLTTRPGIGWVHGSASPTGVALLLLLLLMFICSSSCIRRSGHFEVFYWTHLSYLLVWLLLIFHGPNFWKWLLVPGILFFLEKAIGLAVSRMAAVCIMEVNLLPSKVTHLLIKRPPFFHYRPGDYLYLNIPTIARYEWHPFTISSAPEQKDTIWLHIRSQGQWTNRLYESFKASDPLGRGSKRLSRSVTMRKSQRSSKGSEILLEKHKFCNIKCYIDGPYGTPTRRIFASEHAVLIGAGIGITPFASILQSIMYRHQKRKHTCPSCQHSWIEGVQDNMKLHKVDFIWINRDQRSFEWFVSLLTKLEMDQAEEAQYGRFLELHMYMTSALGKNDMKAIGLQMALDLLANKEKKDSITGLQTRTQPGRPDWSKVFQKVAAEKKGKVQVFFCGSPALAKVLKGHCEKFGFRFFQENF
Chain of NADPH oxidase 2 (Homo sapiens) (P04839 whole entry, looked up): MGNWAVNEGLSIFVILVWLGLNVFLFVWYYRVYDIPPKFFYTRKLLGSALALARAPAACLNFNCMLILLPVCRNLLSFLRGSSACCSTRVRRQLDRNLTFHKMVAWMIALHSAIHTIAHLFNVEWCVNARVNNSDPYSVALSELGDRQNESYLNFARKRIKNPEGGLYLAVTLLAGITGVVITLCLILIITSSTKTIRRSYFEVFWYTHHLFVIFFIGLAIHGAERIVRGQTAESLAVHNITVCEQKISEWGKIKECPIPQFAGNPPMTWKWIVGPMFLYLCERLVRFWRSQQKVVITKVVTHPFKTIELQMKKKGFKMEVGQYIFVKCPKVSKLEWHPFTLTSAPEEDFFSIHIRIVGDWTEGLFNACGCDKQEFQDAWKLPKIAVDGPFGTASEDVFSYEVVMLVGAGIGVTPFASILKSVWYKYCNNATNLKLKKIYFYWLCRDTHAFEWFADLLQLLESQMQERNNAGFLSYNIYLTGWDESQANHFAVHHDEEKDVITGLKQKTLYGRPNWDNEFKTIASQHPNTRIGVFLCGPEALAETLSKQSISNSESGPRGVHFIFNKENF
Chain of NADPH oxidase 4 (Homo sapiens) (Q9NPH5 whole entry, looked up): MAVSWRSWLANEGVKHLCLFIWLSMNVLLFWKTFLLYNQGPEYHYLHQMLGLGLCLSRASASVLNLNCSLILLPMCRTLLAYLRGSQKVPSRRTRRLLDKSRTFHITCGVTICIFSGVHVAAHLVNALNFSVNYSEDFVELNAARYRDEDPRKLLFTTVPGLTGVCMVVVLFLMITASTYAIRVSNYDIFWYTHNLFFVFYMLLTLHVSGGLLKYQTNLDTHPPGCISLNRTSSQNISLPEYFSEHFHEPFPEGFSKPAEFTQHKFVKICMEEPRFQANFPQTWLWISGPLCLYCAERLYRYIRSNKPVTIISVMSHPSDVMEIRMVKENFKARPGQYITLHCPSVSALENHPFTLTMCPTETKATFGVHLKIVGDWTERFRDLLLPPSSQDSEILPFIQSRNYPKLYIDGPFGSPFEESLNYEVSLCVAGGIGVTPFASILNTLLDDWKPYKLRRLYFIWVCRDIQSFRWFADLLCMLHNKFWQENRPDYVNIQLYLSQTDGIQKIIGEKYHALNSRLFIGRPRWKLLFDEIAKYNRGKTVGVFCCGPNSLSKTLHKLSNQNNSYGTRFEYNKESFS
Chain of Torsin-1A (Homo sapiens) (O14656 whole entry, looked up): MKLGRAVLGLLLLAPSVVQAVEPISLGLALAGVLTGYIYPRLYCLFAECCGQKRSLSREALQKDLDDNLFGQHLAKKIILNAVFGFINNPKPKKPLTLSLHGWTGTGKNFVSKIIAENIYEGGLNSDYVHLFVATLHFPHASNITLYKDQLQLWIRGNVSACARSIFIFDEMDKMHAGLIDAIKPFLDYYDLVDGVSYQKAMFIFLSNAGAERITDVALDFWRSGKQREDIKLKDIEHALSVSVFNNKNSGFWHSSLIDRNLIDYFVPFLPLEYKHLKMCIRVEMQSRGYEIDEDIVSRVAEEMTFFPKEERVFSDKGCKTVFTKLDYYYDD

Turning to `Cc1ccc(S[C@]2(C(=O)NC3CC3)CC(=O)N(Cc3cc(C(F)(F)F)cc(C(F)(F)F)c3)[C@@H]2c2ccc(CO)cc2)cc1`, the composite z-score was 0.134 in [1]; -0.103 in test [6]; -0.128 in test [7]; -0.408 in [8]; 0.227 in [9]; 1.38 in [10]. Also, the composite z-score in test [12] was -0.0186. Also, the z-score is -2.38 (inactive) in [2]; -1.59 (inactive) in test [3]; -0.374 (inactive) in test [4]; 0.121 (inactive) in test [5]; 0.537 (inactive) in test [11]; 1.21 (inactive) in test [13]. Besides, the z-score was -0.861 (inactive) in test [14]; 1.08 (inactive) in test [15]; -1.95 (inactive) in [16]; 0.95 in test [17]; 0.249 (inactive) in test [18]; -0.00878 (inactive) in test [19]. In addition, the z-score in [20] is 1.78.

Consider `COCCOC(=O)N1C(=O)[C@@]2(c3cc(C#CCNC(N)=O)ccc31)[C@H](C(=O)N1CCCCCCC1)[C@H]1C(=O)O[C@H](c3ccccc3)[C@H](c3ccccc3)N1[C@@H]2c1ccccc1OCCO`, for which the composite z-score worked out at 0.472 in test [1]; 0.875 in [6]; 0.218 in test [7]; 0.207 in test [8]; 0.645 in test [9]; 1.09 in test [10]. This molecule yielded a composite z-score in test [12] of 1.28. Also, the z-score in [2] was -0.798 (inactive); in [3], -0.416 (inactive); in [4], -0.602 (inactive); in test [5], -1.01 (inactive); in test [11] it was -0.332 (inactive); in test [13], 1.17 (inactive). Further, the z-score is 1.53 (inactive) in [14]; 0.926 (inactive) in test [15]; 0.927 (inactive) in [16]; 0.344 in test [17]; 1.66 (inactive) in test [18]; 0.683 (inactive) in test [19]. Further, the z-score in [20] was 0.357.

For `O=C/C=C/c1ccccc1Cl`, the composite z-score in test [1] is -0.159; in test [6], 0.143; in test [7] it was 0.0705; in [8], -0.342; in [9], 0.081; in test [10] it was -0.0129. In test [12], this molecule came in with a composite z-score of -0.191. In addition, the z-score in test [2] is -0.724 (inactive); in [3], -0.904 (inactive); in [4], -0.0243 (inactive); in test [5], -0.468 (inactive); in [11] it was 2.11 (inactive); in test [13] it was 0.159 (inactive). In addition, the z-score was 0.282 (inactive) in [14]; -2.03 (inactive) in [15]; 0.206 (inactive) in test [16]; 1.11 in [17]; -0.129 (inactive) in [18]; -0.729 (inactive) in [19]. In test [20], the z-score is 1.38.

For the molecule `COCCOC(=O)N1C(=O)[C@@]2(c3cc(C#CC4=CCCCC4)ccc31)[C@H](C(=O)NC[C@H](O)c1ccccc1)[C@H]1C(=O)O[C@H](c3ccccc3)[C@H](c3ccccc3)N1[C@@H]2c1ccccc1OCCO`, the composite z-score in [1] amounted to 0.255; in [6] it was 0.634; in test [7] it was 0.243; in [8] it was 0.453; in test [9], 0.509; in test [10] it was 1.53. Further, the composite z-score in test [12] came to 0.705. The z-score in test [2] is -5.75 (inactive); in test [3], 0.423 (inactive); in [4], 0.48 (inactive); in test [5], -0.99 (inactive); in test [11], -0.499 (inactive); in test [13], 3.23 (inactive). Besides, the z-score in [14] is 1.95 (inactive); in [15] it was -0.032 (inactive); in [16] it was 1.78 (inactive); in [17], -0.178; in [18], 1.53 (inactive); in test [19] it was 0.911 (inactive). Besides, the z-score in [20] amounted to 1.2.

Consider `COC(=O)[C@@]1(Cc2ccccc2N=[N+]=[N-])N=C(c2ccc(OCCCO)cc2)O[C@H]1c1ccccc1CN=[N+]=[N-]`, for which the composite z-score in [1] was 0.171; in test [6] it was -0.46; in test [7], -0.0102; in test [8], -0.181; in test [9] it was -0.303; in test [10], 0.144. The composite z-score in test [12] turned out to be 0.191. Further, the z-score in [2] is -5.31 (inactive); in test [3] it was 1.18 (inactive); in [4], 3.33 (inactive); in test [5], -0.412 (inactive); in test [11], 0.383 (inactive); in test [13], 22.3 (active). Moreover, the z-score in test [14] is 8.71 (active); in [15], 0.12 (inactive); in test [16] it was 3.46 (inactive); in [17], 0.575; in test [18], -1.84 (inactive); in [19], 0.483 (inactive). The z-score in test [20] is -0.961.

(Values after PubChem BioAssay.)
